In PubChem BioAssay:
Records with an inconclusive call do not appear. Activity calls are given as the source filed them.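 How the source made its calls, unless noted: active means RAM network inhibition above 8.4% in each of two replicates, 3 SD over the compound average; inconclusive means above 8.4% inhibition in only one replicate; inactive means 8.4% inhibition or less in each replicate.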

What was measured:
[1] = reducers of endogenous Her2 protein level, primary screen, SKBR3 breast tumor cells, AlphaScreen, ATP viability (AID 461;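 active means Her2 level under about 52% in both replicate screens, with viability over 70% of control, limit read from the data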;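 on Her2 level: lower value means less Her2 protein in the cells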;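 on viability: percent of carrier control wells set as 100% viability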); details: 18-24 h, measured here: SKBR3 viability, ATP luminescence, at 10 µM
[2] = target: Receptor tyrosine-protein kinase erbB-2 (Homo sapiens) (UniProt P04626); assay: as above; details: 18-24 h, at 10 µM, stronger effect = lower value
[3] = SK-BR-3 cell growth inhibitors, pilot screen, 24 h, human (AID 572;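 active means viability at or below 10% of carrier control in both of two separate runs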;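 further: compound exposure lasted between 18 and 24 h rather than exactly 24 h; 100% = carrier-treated control wells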); details: SK-BR-3 viability, CellTiter-Glo luminescence, at 10 µM, stronger effect = lower value
[4] = HUVEC growth inhibition – cell-based, human, primary screen (AID 575;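 active means viability at or below 30% in both replicate assays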;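 further: 100% = median of untreated cell wells with 0.1% DMSO on each plate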); details: HUVEC proliferation, CellTiter-Glo luminescence, 72 h; at 10 µM; stronger effect = lower value
[5] = growth inhibitors of H69AR lung tumor, primary screen, human, duplicate replicates (AID 580;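 active means viability at or under a set limit in both replicates, limit being median viability minus 3 SD, cut at about 48% in these data, passing the limit was not always enough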;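 further: 100% = mean luminescence of untreated wells and 0% = no signal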); details: H69AR lung tumor cells viability, ATP luminescence, 72 h; at 10 µM; stronger effect = lower value
[6] = reversal of MRP1-mediated doxorubicin resistance, pilot screen, H69AR cells, doxorubicin co-treatment (AID 601;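 active means viability loss from added drug above about 55%, and viability with drug at most 40%, in both replicates, limit read from the data, passing the limit was not always enough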); details: CellTiter-Glo, 72 h, at 10 µM; for differential viability (reversal): stronger effect = higher value
[7] = 384-well plate pilot, post-Golgi transport modulator project, inhibition of yeast transport mutant growth (AID 636; in the data active means inhibition above about 31%); details: absorbance 615 nm, about 18 h, stronger effect = higher value
[8] = growth suppression of yeast trafficking mutant, preliminary HTS, modulators of trafficking downstream of Golgi apparatus project, 1536-format plate, OD 615 nm (AID 637; in the data active means inhibition above about 30%); details: yeast transport mutant growth, absorbance 615 nm, 18 h; stronger effect = higher value
[9] = OD615 S. cerevisiae growth inhibition, permissive medium, pilot counter-assay, permissive growth control for S. cerevisiae lifespan shortening project (AID 705;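 active means growth inhibition above 25% in both replicates, a cutoff set 3 SD above the mean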); details: OD615, 24 h, at 10 µM, stronger effect = higher value
[10] = Restrictive medium S. cerevisiae growth inhibition, OD615, pilot screen of yeast lifespan reduction project, restrictive growth control (AID 706;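 active means growth inhibition above a set limit, 3 SD over mean compound inhibition, in both replicates, cut at about 43% in these data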;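 further: modified DeaD lifespan yeast strain shifted to restrictive glucose medium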); details: OD615, 48 h, at 10 µM, stronger effect = higher value
[11] = viability gain of MRP-1-high H69AR cells under doxorubicin, pilot screen, MRP-1 activator project, CellTiter-Glo, duplicate (AID 807;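 active means viability increase at or above a cutoff of the median across tested compounds plus 3 SD, cut at about 8.5% in these data, passing the limit was not always enough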;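 further: compound pretreatment 18-22 h then 72 h combined with doxorubicin; 0% = doxorubicin alone and 100% = vehicle without doxorubicin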); details: H69AR viability with doxorubicin, CellTiter-Glo luminescence; at 10 µM; stronger effect = higher value
[12] = growth suppression of beta-catenin knockout HCT116, pilot screen, human colon tumor cells (AID 823;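 active means cell viability at or below a set limit in both duplicate runs, the limit being the all-compound median minus 4 SD, cut at about 23% in these data, passing the limit was not always enough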;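 further: 0% = wells killed by 20 µM Hyamine and 100% = untreated DMSO cell wells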); details: CellTiter-Glo, 60 h, at 10 µM, stronger effect = lower value
[13] = growth suppression of PTEN-deleted HCT116, pilot screen, cell-based, HCT116 clonal line, CellTiter-Glo (AID 824;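 active means viability at or below 27.92% in each of two runs, the all-compound median minus 4 SD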;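 further: 0% = 20 µM Hyamine control and 100% = vehicle cell control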); details: 60 h, at 10 µM, stronger effect = lower value
[14] = inhibitors of the yeast RAM network, pilot screen, dse1pr::URA3 reporter, 5-FOA selection (AID 869;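 active means inhibition over a set limit, the all-compound mean plus 3 SD, in both replicate runs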;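 further: 0% = DMSO wells with no growth and 100% = 10 µM 1-NA-PP1 with full growth; RAM network block rescues cells from 5-FOA so hits raise OD615 growth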); details: S. cerevisiae dse1pr::URA3 5-FOA growth, OD615, 2 d; at 10 µM; stronger effect = higher value; strain carries analog-sensitive mutant Cbk1 kinase
[15] = RAM signaling pathway blockade in yeast – S. cerevisiae, Pdr1DBD-CYC8 efflux-inhibited sensitized strain, primary screen (AID 1298);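 further: 0% = DMSO untreated cells without growth and 100% = 10 µM 1-NA-PP1 full growth; higher means more yeast growth rescued from 5-FOA killing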; details: S. cerevisiae cbk1-as DSE1-URA3 strain, 5-FOA growth OD615, 2 d; at 50 µM; stronger effect = higher value
[16] = H69AR cells + 2 uM doxorubicin, measured here: viability with 2 uM doxorubicin, stronger effect = lower value
[17] = H69AR cells, compound alone cytotoxicity

Sequence of Receptor tyrosine-protein kinase erbB-2 (Homo sapiens) (P04626 whole entry, looked up): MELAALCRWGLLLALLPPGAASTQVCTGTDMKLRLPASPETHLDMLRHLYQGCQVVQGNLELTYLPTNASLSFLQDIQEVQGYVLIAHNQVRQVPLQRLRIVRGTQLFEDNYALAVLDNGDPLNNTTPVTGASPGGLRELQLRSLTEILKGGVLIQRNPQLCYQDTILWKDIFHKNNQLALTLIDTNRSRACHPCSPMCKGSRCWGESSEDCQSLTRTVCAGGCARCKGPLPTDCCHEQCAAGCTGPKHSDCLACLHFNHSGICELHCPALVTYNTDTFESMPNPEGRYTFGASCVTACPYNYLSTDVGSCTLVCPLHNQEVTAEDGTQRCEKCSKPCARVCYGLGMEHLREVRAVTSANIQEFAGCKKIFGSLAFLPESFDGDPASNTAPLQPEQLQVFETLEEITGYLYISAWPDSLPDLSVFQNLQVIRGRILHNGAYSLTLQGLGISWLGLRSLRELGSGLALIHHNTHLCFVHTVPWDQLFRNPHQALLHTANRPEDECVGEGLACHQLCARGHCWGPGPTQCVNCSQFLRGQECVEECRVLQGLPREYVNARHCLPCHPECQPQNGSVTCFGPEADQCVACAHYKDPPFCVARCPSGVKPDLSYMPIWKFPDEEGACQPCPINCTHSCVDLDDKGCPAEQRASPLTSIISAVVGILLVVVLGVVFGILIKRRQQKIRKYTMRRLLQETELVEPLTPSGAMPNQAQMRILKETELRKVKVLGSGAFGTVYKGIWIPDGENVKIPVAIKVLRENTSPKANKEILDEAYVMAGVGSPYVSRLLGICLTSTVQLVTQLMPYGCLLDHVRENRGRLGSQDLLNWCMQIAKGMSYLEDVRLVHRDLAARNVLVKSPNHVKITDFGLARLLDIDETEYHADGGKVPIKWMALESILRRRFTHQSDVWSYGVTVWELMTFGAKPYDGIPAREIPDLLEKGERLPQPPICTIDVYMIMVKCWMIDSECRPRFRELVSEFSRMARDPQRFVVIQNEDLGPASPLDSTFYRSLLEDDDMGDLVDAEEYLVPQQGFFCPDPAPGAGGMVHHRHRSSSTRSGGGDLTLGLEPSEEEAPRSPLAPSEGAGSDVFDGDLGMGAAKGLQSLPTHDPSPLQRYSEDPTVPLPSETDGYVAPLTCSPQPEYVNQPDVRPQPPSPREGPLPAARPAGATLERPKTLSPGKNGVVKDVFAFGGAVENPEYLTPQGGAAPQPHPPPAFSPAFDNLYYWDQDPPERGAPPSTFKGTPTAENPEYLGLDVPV

SMILES	viability [1] [%]	Her2 level [2]	viability [3]	viability [4]	viability [5]	differential viability (reversal) ([6]; H69AR cells + 2 uM doxorubicin)	viability [6, 16] [%]	viability [6, 17] [%]	inhibition [7]	inhibition [8]	growth inhibition [9]	growth inhibition [10]	viability increase [11]	viability [12]	viability [13]	inhibition [14]	RAM network inhibition [15]
O=C1c2ccccc2C(Nc2ccc3c(c2)OCCO3)N1Cc1ccc2c(c1)OCO2 (centres undefined)	91	94.5% (inactive)	91% (inactive)	64.8% (inactive)	86.4% (inactive)	-4.04% (inactive)	90.4	86.4	-5.73% (inactive)	0.5% (inactive)	-4.37% (inactive)	8.02% (inactive)	0.68% (inactive)	82.2% (inactive)	72.2% (inactive)	2.92% (inactive)	4.31% (inactive)
CC(=O)c1sc(NC(=O)C2COc3ccccc3O2)nc1C (centres undefined)	102	97.5% (inactive)	102% (inactive)	80.7% (inactive)	89.2% (inactive)	11.4% (inactive)	77.8	89.2	4.1% (inactive)	3.5% (inactive)	-8.75% (inactive)	-3.37% (inactive)	-1.12% (inactive)	99.4% (inactive)	99% (inactive)	0.05% (inactive)	-0.31% (inactive)
CCCCn1c(CNC(=O)CCC)nc2ccccc21	116	102% (inactive)	116% (inactive)	87.8% (inactive)	91.8% (inactive)	3.83% (inactive)	87.9	91.8	-5.2% (inactive)	-4.67% (inactive)	-9.17% (inactive)	-13.8% (inactive)	-2.97% (inactive)	104% (inactive)	100% (inactive)	-0.485% (inactive)	1.51% (inactive)
CS(=O)(=O)N(Cc1ccco1)CC(O)Cn1c2ccccc2c2ccccc21 (centres undefined)	93.5	71.5% (inactive)	93.5% (inactive)	76.8% (inactive)	80.5% (inactive)	-2.92% (inactive)	83.4	80.5	-3.9% (inactive)	-4.5% (inactive)	-6.72% (inactive)	-1.61% (inactive)	-4.51% (inactive)	72.2% (inactive)	74.5% (inactive)	1.9% (inactive)	1.64% (inactive)
COc1ccc(CC(=O)NCc2nnc(SCC(=O)Nc3nccs3)n2-c2ccccc2)cc1	99.5	98% (inactive)	99.5% (inactive)	98.4% (inactive)	96.6% (inactive)	2.73% (inactive)	93.9	96.6	-4.4% (inactive)	-3.67% (inactive)	-3.97% (inactive)	7.4% (inactive)	-1.27% (inactive)	102% (inactive)	96.7% (inactive)	1.48% (inactive)	6.87% (inactive)
CCC(=O)c1cc(F)c(N2CCN(C(=O)c3ccco3)CC2)cc1C	82	90.5% (inactive)	82% (inactive)	91.2% (inactive)	87.9% (inactive)	-8.33% (inactive)	96.3	87.9	-0.8% (inactive)	2.13% (inactive)	-10.3% (inactive)	-0.62% (inactive)	-0.95% (inactive)	97.9% (inactive)	88.3% (inactive)	1.4% (inactive)	0.21% (inactive)
COc1ccc(S(=O)(=O)N(CC(=O)N2CCN(c3ccccc3OC)CC2)c2ccccc2)cc1	74	108% (inactive)	74% (inactive)	51.8% (inactive)	86.8% (inactive)	-8.61% (inactive)	95.4	86.8	-6.35% (inactive)	-2.3% (inactive)	-11.3% (inactive)	-11.3% (inactive)	5.84% (inactive)	67.2% (inactive)	72.3% (inactive)	0.87% (inactive)	2.02% (inactive)
O=C(NCCSc1c[nH]c2ccccc12)c1ccc(Br)o1	104	94.5% (inactive)	104% (inactive)	47.8% (inactive)	54.6% (inactive)	-21.1% (inactive)	75.8	54.6	-2.93% (inactive)	1.17% (inactive)	-10.7% (inactive)	-12.6% (inactive)	-3.97% (inactive)	106% (inactive)	93.6% (inactive)	1.83% (inactive)	3.28% (inactive)
COCCn1cc(C(=O)c2ccccc2OCC(=O)Nc2cc(C)on2)cc(C#N)c1=O	82.5	115% (inactive)	82.5% (inactive)	89% (inactive)	108% (inactive)	6.63% (inactive)	102	108	-2.76% (inactive)	-1.17% (inactive)	-25.8% (inactive)	-14% (inactive)	-0.5% (inactive)	92.9% (inactive)	99.5% (inactive)	1.68% (inactive)	3.2% (inactive)
O=C(Nc1cccnc1)Nc1ccccn1	100	100% (inactive)	100% (inactive)	105% (inactive)	96.9% (inactive)	9.92% (inactive)	87	96.9	-1.69% (inactive)	-2.33% (inactive)	-2.38% (inactive)	-0.12% (inactive)	-0.73% (inactive)	99.8% (inactive)	92.9% (inactive)	0.185% (inactive)	0.51% (inactive)
Cc1ccc(C(=O)OCC(=O)Nc2ccc3c(c2)OCO3)o1	110	118% (inactive)	110% (inactive)	102% (inactive)	97.3% (inactive)	1.98% (inactive)	95.3	97.3	-2.16% (inactive)	-5.87% (inactive)	-4.63% (inactive)	-8.6% (inactive)	-1.03% (inactive)	97.6% (inactive)	99.3% (inactive)	0.95% (inactive)	2.58% (inactive)
COc1c(C(=O)Nc2c(C)n(C)n(-c3ccccc3)c2=O)ccc2ccccc12	97	104% (inactive)	97% (inactive)	99.3% (inactive)	113% (inactive)	25.5% (inactive)	87	113	-1.07% (inactive)	-6.45% (inactive)	-2.42% (inactive)	-6.28% (inactive)	-0.81% (inactive)	98.8% (inactive)	98.3% (inactive)	0.775% (inactive)	4.37% (inactive)
